An excerpt weighted towards active compounds, which were near 12% of everything screened.
Marburg entry inh = qHTS for inhibitors of binding or entry into cells for Marburg Virus; Marburg virus pseudotyped entry inhibition, cell reporter; Potency, µM (doses to about 37.8 µM), without a hit: at the highest dose activity change, negative = inhibition, actives largely listed as inhibitors; 1.8% of 300,000 active; AID 540276, 2011; calls by dose curve; tested in HEK293 cells; also: potency is read from the fitted curve at half-maximal effect; % is scaled to controls: 0 for no effect and ±100 for the full control effect
Lassa entry inh = qHTS for Inhibitors of binding or entry into cells for Lassa Virus. Lassa virus pseudotype entry inhibition, cell reporter. Potency, µM (titrated, usually from 37.9 µM), for inactives: at the top dose activity change, negative = inhibition, hits mostly inhibitors. 1.2% of 300,000 active; calls by dose curve; tested in HEK293 cells; also: potency is read from the fitted curve at half-maximal effect; % is scaled to controls: 0 for no effect and ±100 for the full control effect; nearly all actives have a fitted effect of over 50% in size
Cycloheximide cs = Cycloheximide Counterscreen for Small Molecule Inhibitors of Shiga Toxin | cell reporter, cycloheximide protein synthesis inhibition counterscreen | max response, % | 12% of 300,000 active; in the data active = max response mostly above about 13%, no sharp cut-off; inactive = mostly below about 14%; also: read at 38.3 µM for the half of the compounds with a filed dose; 0% is about no effect
Shiga inhibitor = A qHTS for Small Molecule Inhibitors of Shiga Toxin; 9.2% of 290,000 active; inhibition, % at 38.7 µM; Vero cells, Shiga toxin protein synthesis inhibition reporter; in the data active = inhibition mostly above about 28%, no sharp cut-off; inactive = mostly below about 43%; also: 0% is about no effect
Active calls of the source: *; ? = inconclusive; nt = not tested or not shown; [ ] = dose if it differs, or a comment.

SMILES	Marburg entry inh	Lassa entry inh	Cycloheximide cs	Shiga inhibitor
CCC(=O)Nc1cccc(NC(=O)c2ccccc2Cl)c1	1%[46.1 µM]	-2%[46.1 µM]	-3	6
COc1ccc(S(=O)(=O)Nc2ccccc2-c2nnn(CC(=O)Nc3ccccc3OC)n2)cc1	?	?	-3	-21
O=C1C=CC2(O[C@H](c3ccccc3)[C@@H](c3ccccc3)O2)[C@H](Sc2ccccc2O)C1	?	6.3µM*	nt	nt
Cc1ccc(Cn2nnc3c(=O)[nH]c(C4CCN(S(=O)(=O)Cc5ccccc5)CC4)nc32)cc1	?	11µM*	31*	78*
Cc1cccc(Cn2c(C)c(CNC3CCCCCC3)c(C(=O)O)c2C)c1	-12%[46.1 µM]	-9%[46.1 µM]	nt	nt
Nc1nc(-c2cc(-c3ccccc3)no2)cs1	nt	nt	32*	69*
COC(=O)c1ccc(NC(=O)NC2CCCCC2)cc1	17%	9%	41*	110*
O=C(CCCc1ccccc1)Nc1ccc(Br)cc1F	13%	-21%	55*	nt
Cc1cc(C)cc(NC(=O)CSc2nc3ncccc3[nH]2)c1	nt	8%[46.1 µM]	nt	nt
Cc1ccccc1Cn1c(=O)n(CCCCCC(=O)NCc2ccc3c(c2)OCO3)c(=O)c2sccc21	27%[46.1 µM]	-2%[46.1 µM]	nt	nt
O=C(O)C1C=Cc2ccccc2N1C(=O)c1ccccc1 (stereo not given) (tested in a mixture with another compound)	19%	-28%	nt	nt
CCOC(=O)c1nnsc1Nc1ccc(C)c(C)c1	nt	nt	43*	59*
O=C1COc2ccc(OCc3ccc(F)cc3)cc21	?	-13%[14.3 µM]	51*	101*
S=C(Nc1cc(Cl)cc(Cl)c1)N1CCCC1	nt	nt	-3	-6
O=C(NC(=S)Nc1ccc(NC(=O)c2cccs2)cc1)c1cc2ccccc2o1	?	-5%	1	11
COc1cccc(CNC(=O)C2CCN(c3nnc(-n4c(C)ccc4C)s3)CC2)c1	-20%[46.1 µM]	-8%[46.1 µM]	nt	nt
COc1cccc(-c2nc(-c3ccc4c(c3)NC(=O)CO4)cs2)c1	?	13%	50*	105*
CC1=NN(C(N)=S)C(=O)C1N=Nc1ccc(F)cc1 (stereo not given)	nt	nt	25*	66*
CN(C)c1ccc(C(=O)N2CCCC(CCC(=O)N3CCN(c4ccccn4)CC3)C2)cc1 (stereo not given)	-20%	-9%	7	14
CC(C)CNC(=O)C(=O)NCC1CCCN1S(=O)(=O)c1cccs1 (stereo not given)	4%	3%[46.1 µM]	nt	nt
CN(C)C(=O)CSc1nnc2sc3ccccc3n12	?	9%	-1	19
O=C(Cc1ccccc1)N/N=C/c1ccc(S(=O)(=O)O)o1	nt	nt	-2	-2
Cc1cc(C)c(NC(=O)Cn2c(=O)oc3cc(S(=O)(=O)N4CCCCCC4)ccc32)c(C)c1	-17%[46.1 µM]	-5%[46.1 µM]	nt	nt
CC1CCN(C(=O)Cn2ncc3c4ccccc4n(Cc4ccc(Cl)cc4)c3c2=O)CC1	-18%[46.1 µM]	19%[46.1 µM]	nt	nt
COc1cccc(NC(=S)/C(=C(\[O-])c2cc(C)n(-c3ccccc3F)c2C)[n+]2ccc(N(C)C)cc2)c1	nt	nt	26*	76
SMILES	Marburg entry inh	Lassa entry inh	Cycloheximide cs	Shiga inhibitor
CCOCCN1CCN(C2c3ccccc3CSc3ccccc32)CC1 (stereo not given)	13µM*	?	nt	nt
COc1ccc(C)cc1NC(=O)CN1c2ccccc2S(=O)(=O)c2ccccc21	nt	9%[46.1 µM]	nt	nt
O=C(CSc1nc2c(cnn2-c2ccc(F)cc2)c(=O)[nH]1)N1CCCc2ccccc21	?	21%	-5	-31
COc1cc(C(=O)Nc2ccc3c(c2)nc(C)n3C)cc(OC)c1OC	nt	nt	12	12
COc1ccc(OCC2CCCN(Cc3nc(CC4CC4)no3)C2)cc1 (stereo not given)	-3%[46.1 µM]	14%[46.1 µM]	19*	24
CCCC(=O)c1ccc(N2CCC(C)CC2)c(F)c1	?	5%	43*	60*
Oc1ccc(/C=N/NC(=S)N/N=C/c2ccc(O)cc2)cc1	nt	nt	40*	62*
OCCOc1ccc(C2=NCCO2)cc1	-2%	?	15*	58
CCc1ccccc1NC(=O)CSc1nc2ccccc2nc1Cc1cccc(OC)c1	nt	-16%[46.1 µM]	nt	nt
N#C/C(=C\c1cccnc1)c1nc2c(s1)CCCC2	?	?	44*	156*
O=C(Nc1ccc(C(F)(F)F)cc1)N1CCN(c2ccnc3cc(Cl)ccc23)CC1	?	?	12	17
CC(=O)c1ccc(S(=O)(=O)N2CCC(C(=O)Nc3ncc(C)s3)CC2)cc1	-26%	2%	nt	nt
CCN1CCN(c2ccc(NC(=O)c3ccc([N+](=O)[O-])o3)cc2Cl)CC1	?	?	23*	-20
CCN(CC)C(=O)c1ccc(NC(=O)Nc2ccccc2F)cc1	nt	nt	16*	40
CCOc1ccc(NC(=O)c2ccc(NC(=O)COC(=O)Cc3ccccc3)cc2)cc1	?	2%	40*	50*
CCN(CC)c1ccc(/C=C/C(=O)c2cccnc2)cc1	nt	nt	-4	-4
CCOc1ccc2c(c1)OC(c1ccc(C)cc1)(C(F)(F)F)NC2=O (stereo not given)	-26%	?	27*	53*
O=C(OCC(=O)N1CCc2ccccc21)c1ccccn1	nt	nt	32*	52
CCc1ccc(C(=O)Nn2cnc3ccccc3c2=O)cc1	5%[46.1 µM]	?	54*	109*
CN(C)S(=O)(=O)c1ccc(-c2ccccc2)cc1	7%	-2%	10	3
O=C(CNC(=O)c1ccc2c(c1)OCCO2)N/N=C/c1cccc(Br)c1	-21%[46.1 µM]	?	-1	-3
Cc1cc(C(=O)Nc2ccc(OCc3ccccc3)cc2)c(C)o1	-16%[46.1 µM]	?	24*	81*
CCOC(=O)c1ccc2c(c1)N(CC#N)C(=O)C(C)(C)O2	nt	nt	17*	31
CC1CC(C)CN(CCCNC(=O)c2ccc3c(c2)ncn3C2CCCC2)C1 (stereo not given)	nt	nt	6	15
O=C(Nc1ccn(Cc2ccc(Cl)cc2)n1)c1ccccc1	20%	?	21*	90*
SMILES	Marburg entry inh	Lassa entry inh	Cycloheximide cs	Shiga inhibitor
COc1cc2[nH]c(C(=O)N3CCc4ccccc43)cc2c(OC)c1OC	nt	nt	30*	47*
NCCSC1CC(=O)N(c2ccc(Cl)c(Cl)c2)C1=O (stereo not given)	?	-4%[46.1 µM]	16*	36
Cc1ccc(C(=O)O/N=C(\N)c2ccccc2)c(Cl)c1	?	?	36*	16
Cc1ccc(C(C(=O)NC2CCCCC2)N(C(=O)Cc2c[nH]c3ccccc23)c2ccccc2)o1 (stereo not given)	?	?	-2	-1
O=[N+]([O-])c1ccc2nc(-c3ccc(Cl)cc3)n(OCc3ccccc3)c2c1	?	14%	35*	96*
O=C(COC(=O)CCc1ccccc1)NCc1ccc2c(c1)OCO2	13%[46.1 µM]	0%[46.1 µM]	nt	nt
CCOC(=O)CCNC(=O)N1CCCC(N2CCN(c3ccc(OC)cc3)CC2)C1 (stereo not given)	4%	-4%	-4	nt
CCN1CCc2c(sc(NC(=O)c3ccc4ccccc4c3)c2C(N)=O)C1	nt	nt	20*	28
Cc1noc(C)c1COc1ccccc1C(=O)NC1CCC(C)CC1 (stereo not given)	nt	nt	27*	55*
CCOC(=O)c1ccc(N=Cc2c(O)c3ccccc3oc2=O)cc1	-14%[46.1 µM]	14%[46.1 µM]	-6	-8
c1ccc(-n2ncc3c(NCC4CCCO4)ncnc32)cc1 (stereo not given)	-18%	?	-2	-4
